“And” between values parts separate entries of the source, which are not always exact repeats. Equal entries are not always repeated. Among all 5,500 compounds or so, about 2,000 (36%) were called active. Not shown: some 18% with an inconclusive outcome. Cut-off read from the data, not from the text of the source: active = normalized growth mostly below about 0.91 (no sharp cut-off); inconclusive = no clear call, values can overlap the other calls; inactive = mostly above about 0.92. The list shows a part of the results.
Assay: chemical genetic growth profiling, strain panel (AID 1159580);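 note: tested at 20 µM; growth read once vehicle control cultures reached saturation at 30 °C; 1 = growth at the plate median or of vehicle wells; lower values mean less growth of the strain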
Conditions: S. cerevisiae deletion strains, growth OD

Measured: normalized growth

COC(=O)C1=COC(C)C2CN3CCC4(C(=O)Nc5ccccc54)C3CC12 (configuration not stated)
inactive: locus YAL021C, strain ccr4, hits give low values 1.02 and 1.01 | locus YAL026C, strain drs2, hits give low values 1.02 | locus YAL030W, strain snc1, hits give low values 1.01 | locus YBL061C, strain skt5, hits give low values 1.04 and 1.02 and 1.03 | locus YBR009C, strain hhf1, hits give low values 1.04 and 1.01 and 1.02 | locus YBR023C, strain chs3, hits give low values 1.02 and 1.01 | locus YBR171W, strain sec66, hits give low values 1.03 and 1.02 | locus YBR231C, strain swc5, hits give low values 1.02 | locus YBR279W, strain paf1, hits give low values 1.02 and 1.01 | locus YCL011C, strain gbp2, hits give low values 1.02 and 1.01 | locus YCL016C, strain dcc1, hits give low values 1.01 | locus YCL061C, strain MRC1, hits give low values 1.02 and 1.01 | locus YCL069W, strain vba3, hits give low values 1.02 and 1.01 | locus YCR088W, strain abp1, hits give low values 1.02 and 1.01 | locus YDL005C, strain med2, hits give low values 1.02 and 1.01 | locus YDL040C, strain nat1, hits give low values 1.02 | locus YDR001C, strain nth1, hits give low values 1.02 and 1.01 | locus YDR069C, strain doa4, hits give low values 1.02 and 1.04 | locus YDR137W, strain rgp1, hits give low values 0.988 and 0.962 and 0.914 | locus YDR159W, strain sac3, hits give low values 1.05 and 1.02 and 1.03 | locus YDR195W, strain ref2 0.992 and 0.996 and 1.01 | locus YDR297W, strain sur2, hits give low values 1.02 | locus YDR334W, strain swr1, hits give low values 1.02 and 1.01 | locus YDR335W, strain msn5, hits give low values 1.03 and 1.02 | locus YDR392W, strain spt3, hits give low values 1.04 and 1.02 | locus YEL003W, strain gim4, hits give low values 1.03 and 1.02 | locus YEL037C, strain rad23, hits give low values 1.01 and 1.02 | locus YEL061C, strain CIN8 (second series), hits give low values 1.02 and 1.01 | locus YER015W, strain faa2, hits give low values 1.02 | locus YER016W, strain bim1, hits give low values 1.01 and 1.02 | locus YER111C, strain swi4, hits give low values 1.03 and 1.02 and 1.04 | locus YER155C, strain BEM2 (second series), hits give low values 1.03 and 1.02 and 1.04 | locus YFR010W, strain ubp6, hits give low values 1.02 | locus YGL167C, strain pmr1, hits give low values 1.03 and 1.01 and 1.02 | locus YGL173C, strain kem1, hits give low values 1.04 and 1.02 and 1.03 | locus YGL227W, strain vid30, hits give low values 1.03 and 1.01 and 1.02 | locus YGL240W, strain doc1, hits give low values 1.02 | locus YGL253W, strain hxk2, hits give low values 1.02 and 1.01 | locus YHR013C, strain ard1, hits give low values 1.03 and 1.01 and 1.02 | locus YHR027C, strain rpn1, hits give low values 1.02 and 1.01 | locus YHR142W, strain chs7, hits give low values 1.02 and 1.01 | locus YJL092W, strain hpr5, hits give low values 1.03 and 1.01 and 1.02 | locus YJL095W, strain BCK1 (second series), hits give low values 1.01 and 1.02 | locus YJL115W, strain asf1, hits give low values 1.02 and 1.01 | locus YJL129C, strain trk1, hits give low values 1.03 and 1.02 | locus YJL154C, strain vps35, hits give low values 1.02 and 1.01 | locus YJL164C, strain tpk1, hits give low values 1.02 and 1.03 | locus YJL166W, strain qcr8, hits give low values 1.03 and 1.01 and 1.02 | locus YJL187C, strain SWE1, hits give low values 1.02 and 1.01 | locus YKL160W, strain elf1, hits give low values 1.02 | locus YKR026C, strain gcn3, hits give low values 1.02 and 1.03 | locus YKR091W, strain srl3, hits give low values 1.02 and 1.03 | locus YLL001W, strain dnm1, hits give low values 1.03 and 1.02 | locus YLL026W, hits give low values 1.01 and 1.02 | locus YLL041C, strain sdh2, hits give low values 1.02 and 1.01 | locus YLR027C, strain aat2, hits give low values 1.03 and 1.01 | locus YLR221C, strain rsa3, hits give low values 1.02 and 1.01 | locus YLR258W, strain gsy2, hits give low values 1.02 | locus YLR262C, strain YPT6 (second series), hits give low values 1.02 and 1.01 and 0.938 | locus YLR320W, strain mms22, hits give low values 1.04 and 1.03 | locus YLR342W, strain FKS1, hits give low values 1.02 | locus YLR357W, strain rsc2, hits give low values 1.02 and 0.996 and 1.03 | locus YLR370C, strain arc18, hits give low values 1.03 and 1 and 1.01 | locus YLR384C, strain iki3, hits give low values 1.02 and 1.01 | locus YML120C, strain ndi1, hits give low values 1.04 and 1.02 and 1.03 | locus YMR058W, strain fet3, hits give low values 1.02 | locus YMR125W, strain sto1, hits give low values 1.02 and 1.04 | locus YMR129W, hits give low values 1.02 and 1.01 | locus YMR205C, strain PFK2, hits give low values 1.03 and 1.02 | locus YMR231W, strain pep5, hits give low values 1 and 1.01 | locus YNL071W, strain lat1, hits give low values 1.02 and 1.01 | locus YNL209W, strain ssb2, hits give low values 1.02 and 1.01 | locus YNL248C, strain rpa49, hits give low values 1.02 and 1.01 | locus YNL322C, strain KRE1 (second series), hits give low values 1.01 and 1.02 | locus YNR049C, strain mso1, hits give low values 1.02 and 1.01 and 1.03 | locus YOR001W, strain rrp6, hits give low values 1.03 and 1.02 | locus YOR070C, strain gyp1, hits give low values 1.02 and 1.01 | locus YOR080W, strain dia2, hits give low values 1.03 and 1.02 | locus YOR083W, strain WHI5, hits give low values 1.02 and 1.01 | locus YOR106W, strain vam3, hits give low values 1.02 | locus YOR265W, strain rbl2, hits give low values 1.01 and 1.02 | locus YOR270C, strain vph1, hits give low values 1.02 and 1.04 and 1.03 | locus YOR290C, strain snf2, hits give low values 1.02 | locus YPL051W, strain arl3, hits give low values 1.01 | locus YPL078C, strain atp4, hits give low values 1.02 | locus YPL106C, strain sse1, hits give low values 0.998 and 1 and 1.02 | locus YPL240C, strain hsp82, hits give low values 1 and 1.02
